This is a sample that favours compounds with a hit; in the whole collection about 6.6% have one here.
HepG2 tox: counter-screen for TGF-b inhibitors: cytotoxicity in HepG2 cells; 0.76% of 410,000 active; HepG2 CAGA-GFP viability, ATP luminescence, 18 h; AID 588856; Potency, µM (doses to about 46.1 µM), without a hit: at the top dose activity change, negative = cytotoxicity, actives largely listed as cytotoxic
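HepG2 CAGA-GFP cells (1000/well, DMEM with 1% FBS) received compound, then TGF-beta at 500 pg/mL final, and were incubated 18 hours at 37 degrees C. Viability was read by CellTiter-Glo luminescence. Media-only wells were set as complete cell-killing and DMSO as no toxicity.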
TGFb SMAD3 inh: TGF-b pathway inhibition | HepG2 CAGA-GFP TGF-b/SMAD3 reporter, GFP fluorescence, 18 h; TGF-beta stimulated, 500 pg/mL final | Potency, µM (highest dose often 46.1 µM), for the others: at the top dose activity, negative = inhibition, actives largely listed as inhibitors | 1.2% of 410,000 active; also: % is scaled to controls: 0 for no effect and ±100 for the full control effect; nearly all actives have a fitted effect of over 65% in size
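Inhibition of TGF-beta-driven CAGA-GFP reporter expression in HEPG2 cells is measured by cellular GFP fluorescence after 18 h stimulation with 500 pg/mL recombinant TGF-beta in 1% FBS medium at 37 degrees C.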
HT1080NT lethal: kills 2HG-producing HT-1080-NT fibrosarcoma cells; 1.6% of 360,000 active; AID 686970; Potency, µM (doses to about 46.1 µM), inactives show top-dose activity, negative = less viability, usual class: cytotoxic; HT-1080-NT fibrosarcoma viability, CellTiter-Glo ATP luminescence, 48 h;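 also: NT is the 2HG producing partner of a matched IDH1 knockdown line; 0% = DMSO-treated cells and -100% = media-only wells without cells; nearly all actives have a fitted effect of over 55% in size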
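750 cells/well, RPMI + 5% FBS; 2 h settle, compound pin-transfer, 48 h at 37 degrees C. CellTiter-Glo 10 min RT, luminescence. Normalized to DMSO and media-only wells.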
KB-3-1 tox: KB-3-1 parental cell cytotoxicity | 1.4% of 400,000 active | Potency, µM (titrated, usually from 46.1 µM), hits mostly cytotoxic | KB-3-1 viability, CellTiter-Glo ATP luminescence, 72 h; also: % is scaled to controls: 0 for no effect and ±100 for the full control effect; nearly all actives have a fitted effect of over 60% in size
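Parental KB-3-1 viability, qHTS format: 72 h compound exposure, 37 °C; CellTiter-Glo; media-only wells and DMSO plates as controls; concentration-effect fits on corrected data.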
HT1080 IDH1KD tx: kills HT-1080 cells with IDH1 knockdown; HT-1080 IDH1 knockdown viability, ATP luminescence, 48 h; Potency, µM (top dose mostly 46.1 µM), for the others: at the highest dose activity, negative = toxicity, usual class: cytotoxic; 2% of 360,000 active; AID 686971;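 also: 0% = DMSO wells and -100% = cell-free medium wells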
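In this qHTS, HT-1080 cells depleted of IDH1 are exposed for 48 h at 37 °C to compound titrations. Toxicity is scored from CellTiter-Glo luminescence, with DMSO as full viability and medium alone as none.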
KB-V1 MDR tox: KB-V1 MDR subline cytotoxicity. Potency, µM (titrated, usually from 46.1 µM), actives largely listed as cytotoxic. 3.4% of 400,000 active. AID 1347076. KB-V1 MDR cells viability, CellTiter-Glo, 72 h; also: % is scaled to controls: 0 for no effect and ±100 for the full control effect; nearly all actives have a fitted effect of over 60% in size
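Drug-selected KB-V1 cells, grown in DMEM lacking phenol red with 10% FBS, receive compound titrations; after three days at 37 degrees C, surviving cell ATP is quantified by CellTiter-Glo luminescence and responses normalized and curve-fitted.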
Active calls of the source: *; i = inactive; ? = inconclusive; . = not tested or not shown. Calls follow the shape of the dose curve; as a rule, active = well fitted curve in the direction sought with a large enough effect; inconclusive = small, poorly fitted or top-dose-only effect, or another doubt; inactive = no such curve, though single readings can be large; an effect the other way counts as inactive or inconclusive. Potency is read from the fitted curve at half-maximal effect.

SMILES | HepG2 tox | TGFb SMAD3 inh | HT1080NT lethal | KB-3-1 tox | HT1080 IDH1KD tx | KB-V1 MDR tox
Cc1ccc(-c2cc3cccc[n+]3cc2-c2ccc(C)cc2)cc1 | -13% | ? | ? | 4.6µM* | ? | i
O=C(Cn1nc(CNc2ccc(Br)cc2)[n+]2c1CCCCC2)c1ccc([N+](=O)[O-])cc1 | 1% | -22% | ? | 13µM* | ? | i
O=C(c1noc2c1CCCC2)N1CCN(c2ccccc2)CC1 | 2% | -27% | 9% | i | -2% | 18µM*
CCOC(=O)c1ccccc1NC(=O)C1CC(=O)N(C2CCCC2)C1 (configuration not stated) | -13% | -1% | -1% | i | -1% | i
Cc1cc(NC(=O)c2ccc(NC(=O)c3cccs3)cc2)no1 | -6% | 4% | 1% | i | -3% | 15µM*
Cc1ccc(NC(=O)Cc2ccc(NC(=O)N3CCCCc4ccccc43)cc2)cc1Cl | -1% | 7% | . | i | . | i
CC1(C)CC(=O)c2cc(-c3nc(-c4ccc(Br)cc4)cs3)c(=O)n(-c3ccccc3)c2C1 | -8% | -24% | . | i | . | i
N#Cc1c(Nc2ccccc2Cl)s[nH]c1=O | -143% | 0% | ? | i | 16µM* | ?
Cc1cc(N(C)C)cc(C)c1/C=C/c1ccnc2ccccc12 | -34% | ? | . | ? | . | ?
O=C(COc1ccc(C(=O)c2ccc(F)cc2)cc1)NCc1ccc(F)cc1 | -2% | ? | ? | 4.1µM* | ? | 9.2µM*
CCN1CCN(c2cc(-c3ccccc3)nc3cc(-c4cccc(F)c4)nn23)CC1 | -116% | ? | 23µM* | ? | ? | ?
O=S(=O)(Nc1cccc(C(F)(F)F)c1)c1ccc(NS(=O)(=O)c2ccc3c(c2)OCCO3)cc1 | -11% | ? | . | i | . | i
CCOC(=O)C1=C(N)Oc2ccc3ccccc3c2C1c1cccc(O)c1 (configuration not stated) | -93% | 11µM* | -4% | i | -16% | i
CSc1ccccc1NC(=O)c1ccccc1N(C)S(C)(=O)=O | 13% | 0% | -2% | i | 0% | i
CCCN(CC(=O)Nc1ccccc1C)C(=O)CCl | -79% | 5.6µM* | 8.2µM* | 16µM* | 4.1µM* | ?
O=C(CN1CCN(c2ccccc2O)CC1)NC(c1ccccc1)c1ccccc1 | -40% | ? | -6% | i | -1% | 4.1µM*
COc1ccc(N(C(=O)Cc2cccs2)C(C(=O)NC2CCCC2)c2ccncc2)cc1 (configuration not stated) | 6% | 2% | 5% | i | -1% | ?
COc1cccc(/C=N/NC(=O)c2cnccn2)c1O | -45% | ? | ? | i | 16µM* | i
Clc1ccc(-c2nnc(-c3ccco3)nc2N2CCCCC2)cc1 | -16% | -21% | 8% | i | 12% | 18µM*
COc1ccc(CCN=C(N)C(C)c2ccccc2)cc1OC (configuration not stated) | 4% | -10% | 7% | i | 3% | i
COc1ccc(N2CCN(C(=O)Cc3nn(C)c(=O)c4ccccc34)CC2)cc1 | -4% | -7% | -1% | i | -6% | 15µM*
CCOCCCn1c(=N)c(C(N)=S)cc2c(=O)n3cccc(C)c3nc21 | -20% | 4% | 33% | ? | 0% | 16µM*
CCOC(=O)c1cccc2c1-c1ccccc1/C2=N/O | -39% | ? | ? | i | ? | i
Cc1ccccc1OCCCCn1c(CCNC(=O)C(C)(C)C)nc2ccccc21 | -86% | 16µM* | . | i | . | ?
CC1=NN(c2ccccc2)C(=O)/C1=C/c1c(O)n(-c2ccc(F)cc2)[nH]c1=O | -43% | ? | -8% | 21µM* | 2% | 7.3µM*
SMILES | HepG2 tox | TGFb SMAD3 inh | HT1080NT lethal | KB-3-1 tox | HT1080 IDH1KD tx | KB-V1 MDR tox
Cc1nnc(SCC(=O)NC(=O)Nc2ccc3c(c2)OCCO3)s1 | -28% | -13% | 9% | i | 10% | i
CCN(Cc1ccccc1)c1ccc(N=Nc2nn(C)c(C)c2[N+](=O)[O-])cc1 | 3% | 11% | -2% | ? | 1% | 6.5µM*
CC(=O)c1cc(-c2ccc(F)cc2)n(CCC(=O)Nc2nc3ccc(C)cc3s2)c1C | -22% | 0% | . | i | . | i
Cn1c(=O)c2cc(NC(=O)NCc3ccc(F)cc3)ccc2n1C | -1% | 5% | 23% | i | 6% | i
COc1ccc(C2CC(C)(c3ccc(OC)cc3)Nc3ccccc3N2)cc1 (configuration not stated) | -20% | ? | ? | 21µM* | ? | ?
O=C1NCCc2c1[nH]c1ccccc21 | 3% | 2% | 6% | ? | 1% | 6.5µM*
CCCn1ccc2c(OCC(=O)Nc3ccc(F)cc3F)cccc2c1=O | -16% | -13% | . | i | . | i
CC(C)c1nc2ccc(C(=O)NCc3ccc(N(C)C)cc3)cc2o1 | -11% | 1% | . | . | . | .
CCOC(=O)c1c(-c2ccc(C)cc2)csc1NC(=O)c1ccc(C(C)(C)C)cc1 | -14% | -7% | . | i | . | ?
CC(C)(C)n1ncc2c(=O)n(Cc3ccc(Cl)cc3C(F)(F)F)cnc21 | -20% | -2% | . | . | . | .
Cc1ccc(NC(=O)c2c([N+](=O)[O-])c(C(C)(C)C)nn2C)cc1 | -2% | -3% | 0% | i | 0% | i
CNC(=S)NNC(=O)c1sc2cc(C(F)(F)F)cnc2c1-c1ccccn1 | 2.5µM* | 0% | 13% | i | 6% | i
Cc1ccc(NC(=O)Cn2c(=O)n(-c3ccc(Cl)c(Cl)c3)c(=O)c3c(C)c(C)sc32)c(C)c1 | -3% | 2% | . | i | . | i
O=C(Cc1ccc(OCCc2ccccc2)cc1)NO | -37% | -10% | . | i | . | ?
O=C(NCc1ccc(F)cc1)c1ccc(NC(=O)N2CC3CCCN3c3ccccc32)cc1 (configuration not stated) | -8% | -26% | . | i | . | i
Cc1ccc(C(=O)NCCc2cc3ccc(C)c(C)c3[nH]c2=O)cc1[N+](=O)[O-] | 10% | -15% | 5% | i | -6% | 4.1µM*
Cc1ccc(-c2nc(Nc3ccc(N4CCOCC4)cc3)c3ccccc3n2)cc1 | -39% | ? | 18µM* | i | 21µM* | i
Cc1ccc2c(c1)C(=O)C(=O)N2Cc1ccc(Br)cc1 | -31% | ? | ? | i | 23µM* | ?
